IL-1B inflam inh: qHTS for Inhibitors of Inflammasome Signaling: IL-1-beta AlphaLISA Primary Screen | activity change, % at 57.5 µM | hit rate 4.7% among 360,000 | AID 743279, 2014 | THP-1 LPS/ATP IL-1B secretion, AlphaLISA, 16 h; hits give low values; in the data active = activity change below about -50%; inconclusive = mostly about -30% to -49%
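THP-1 cells pretreated 1 hr with compounds (up to 57.5 uM final), then stimulated with LPS (250 ng/mL final) plus ATP (1.25 mM final); secreted IL-1B measured by AlphaLISA after 16 hr, decreased signal indicating inhibition.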
12-LOX inh: Primary qHTS assay for inhibitors of human arachidonate 12S-lipoxygenase (ALOX12): Round 2; Polyunsaturated fatty acid lipoxygenase ALOX12 (Homo sapiens), P18054; purified 12hLO, xylenol orange hydroperoxide absorbance; Potency, µM (series often up to 108 µM), without a hit: at the top dose activity change, negative = inhibition, hits mostly inhibitors; hit rate 1.1% among 580,000; AID 1671190, 2021; also: potency is read from the fitted curve at half-maximal effect
Target sequence (P18054 whole entry, looked up): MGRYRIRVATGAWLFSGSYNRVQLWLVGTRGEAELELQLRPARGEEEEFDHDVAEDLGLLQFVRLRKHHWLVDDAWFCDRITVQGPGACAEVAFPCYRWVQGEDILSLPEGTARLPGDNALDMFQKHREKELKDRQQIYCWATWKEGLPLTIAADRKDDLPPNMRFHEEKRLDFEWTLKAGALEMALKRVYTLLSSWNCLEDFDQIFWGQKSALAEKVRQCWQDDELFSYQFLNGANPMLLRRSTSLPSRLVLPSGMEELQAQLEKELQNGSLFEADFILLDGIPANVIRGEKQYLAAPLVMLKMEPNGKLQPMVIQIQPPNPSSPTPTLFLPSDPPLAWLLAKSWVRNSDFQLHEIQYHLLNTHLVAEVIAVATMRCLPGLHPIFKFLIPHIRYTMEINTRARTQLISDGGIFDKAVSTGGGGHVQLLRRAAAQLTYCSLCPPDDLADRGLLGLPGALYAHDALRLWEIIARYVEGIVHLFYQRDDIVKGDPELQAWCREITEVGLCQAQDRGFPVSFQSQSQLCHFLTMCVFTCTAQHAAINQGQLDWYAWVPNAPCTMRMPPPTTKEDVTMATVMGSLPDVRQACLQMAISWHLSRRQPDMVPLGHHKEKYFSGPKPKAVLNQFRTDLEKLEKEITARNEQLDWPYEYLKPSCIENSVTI
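Hydroperoxide product was detected by ferrous iron/xylenol orange as the 573 to 405 nm absorbance ratio. Arachidonic acid at 40 uM (final) was turned over for 30 min at room temperature by 150 nM human 12hLO, pH 7.0 Hepes buffer, after 15 min compound preincubation.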
TDP1 cell noCPT: qHTS for Inhibitors of human tyrosyl-DNA phosphodiesterase 1 (TDP1): qHTS in cells in absence of CPT. hit rate 15% among 420,000. DT40 Tdp1-/- hTDP1 cells, no CPT, ATP luminescence, 48 h. AID 686978, 2013. Potency, µM (doses to about 46.2 µM), for the others: at the highest dose activity change, negative = growth inhibition, actives largely listed as inhibitors; also: potency is read from the fitted curve at half-maximal effect; nearly all actives have a fitted effect of over 55% in size
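A cellular qHTS used chicken DT40 cells lacking endogenous Tdp1 but carrying stably transfected human TDP1. Compounds were applied without camptothecin, and cell growth kinetics were judged by ATP-dependent luminescence after ≥48 hr.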
HT1080 IDH1KD tx: qHTS for induction of synthetic lethality in tumor cells producing 2HG: qHTS for the HT-1080-IDH1KD cell line. HT-1080 IDH1 knockdown viability, ATP luminescence, 48 h. Potency, µM (highest dose often 46.1 µM), for the others: at the highest dose activity, negative = toxicity, actives largely listed as cytotoxic. hit rate 2% among 360,000. AID 686971, 2013;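 also: potency is read from the fitted curve at half-maximal effect; 0% = DMSO wells and -100% = cell-free medium wells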
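Viability of IDH1-knockdown HT-1080 fibrosarcoma cells was assessed by CellTiter-Glo after 48 h at 37 °C with titrated compound; concentration-effect curves were classified by fit quality and response size.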
HT1080-NT tox: qHTS for induction of synthetic lethality in tumor cells producing 2HG: qHTS for the HT-1080-NT fibrosarcoma cell line; HT-1080-NT fibrosarcoma viability, CellTiter-Glo ATP luminescence, 48 h; Potency, µM (titrated, usually from 46.1 µM), for inactives: top-dose activity, negative = less viability, hits mostly cytotoxic; hit rate 1.6% among 360,000;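 also: NT is the 2HG producing partner of a matched IDH1 knockdown line; potency is read from the fitted curve at half-maximal effect; 0% = DMSO-treated cells and -100% = media-only wells without cells; nearly all actives have a fitted effect of over 55% in size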
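A 48-hour cytotoxicity screen used HT-1080-NT cells plated 2 hours before compound delivery. ATP-based CellTiter-Glo luminescence measured viability, normalized to DMSO and no-cell controls.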
DT40 TDP1 CPT: qHTS for Inhibitors of human tyrosyl-DNA phosphodiesterase 1 (TDP1): qHTS in cells in presence of CPT; hit rate 12% among 420,000; Potency, µM (series often up to 46.2 µM), for inactives: top-dose activity change, negative = growth inhibition, usual class: inhibitors; chicken DT40 Tdp1-/-;hTDP1 cells + 20 nM CPT, ATP luminescence, 48 h; also: potency is read from the fitted curve at half-maximal effect; nearly all actives have a fitted effect of over 55% in size
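Cell growth measured by CellTiter-Glo luminescence after a minimum 48 h, 37 C compound exposure with 20 nM CPT in Tdp1-knockout DT40 cells stably expressing hTDP1, seeded 400/well; qHTS titration format.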
The depositor's hits bear a star. The full list was thinned out, with hits kept by preference. Unless noted, calls follow the shape of the dose curve; as a rule, active = well fitted curve in the direction sought with a large enough effect; inconclusive = small, poorly fitted or top-dose-only effect, or another doubt; inactive = no such curve, though single readings can be large; an effect the other way counts as inactive or inconclusive. Unless noted, % is scaled to controls: 0 for no effect and ±100 for the full control effect.

Cc1ccc2nc3n(c(=O)c2c1)-c1ncccc1C(=O)NC3Cc1ccccc1 (stereo unspecified) was read as IL-1B inflam inh -5.1, 12-LOX inh inconclusive, TDP1 cell noCPT inconclusive, HT1080 IDH1KD tx -9.8%, HT1080-NT tox -1.6% and DT40 TDP1 CPT inconclusive.
Screening COCCCn1c(SCC(=O)Nc2ccc(OC)cc2)nc2c(sc3ccccc32)c1=O returned 12-LOX inh -20.8%, TDP1 cell noCPT -4.2% and DT40 TDP1 CPT 5.5%.
Screening O=c1c2ccccc2c(-c2cccc(C(F)(F)F)c2)nn1-c1ccccc1 returned IL-1B inflam inh -12.8, 12-LOX inh 149.0%, TDP1 cell noCPT inconclusive, HT1080 IDH1KD tx -17.2%, HT1080-NT tox -1.5% and DT40 TDP1 CPT inconclusive.
Screening Cc1ccc(CNC(=O)CSc2nc3[nH]ncc3c(=O)n2-c2ccccc2)cc1 returned 12-LOX inh -6.6%.
For O=C(NC(O)C(=O)c1ccccc1)c1ccccc1 (stereo unspecified) the results were 12-LOX inh -27.7%.
For Cn1nc(C(F)(F)F)c(-c2ccc(Br)cc2)c1NC(=O)c1cccnc1 the results were IL-1B inflam inh 2.5, 12-LOX inh 0.0%, TDP1 cell noCPT 13µM*, HT1080 IDH1KD tx inconclusive, HT1080-NT tox -28.3% and DT40 TDP1 CPT inconclusive.
For CC(C)NC(=O)[C@@H]1C[C@H](N)CN1C(=O)c1ccccc1-c1ncc[nH]1 the results were 12-LOX inh 44.9%.
`Cc1cc(C)c(NC(=O)C(=O)NCCc2csc(-c3ccc(F)cc3)n2)c(C)c1` gave 12-LOX inh -27.4%, TDP1 cell noCPT 16.4µM* and DT40 TDP1 CPT 18.4µM*.
`CC(=O)Nc1ccc(CNC2CCCC(C(F)(F)F)C2)cc1` (stereo unspecified) gave 12-LOX inh -5.5%.
COc1ccc(/C=C/C(=O)NCCN2CCOCC2)cc1OC was read as IL-1B inflam inh -4.4, 12-LOX inh 0.0%, TDP1 cell noCPT 20.6µM*, HT1080 IDH1KD tx -7.3%, HT1080-NT tox 1.0% and DT40 TDP1 CPT inconclusive.
`COCCCn1c(C(=O)N2CCOCC2)cc2c(=O)n3cccc(C)c3nc21` gave IL-1B inflam inh -3.9, 12-LOX inh 7.8%, TDP1 cell noCPT -6.2%, HT1080 IDH1KD tx 5.1%, HT1080-NT tox 4.6% and DT40 TDP1 CPT 1.3%.
Screening Cc1ccccc1-n1c(SCc2cc(=O)n3ccccc3n2)nc2[nH]ncc2c1=O returned IL-1B inflam inh -0.2, 12-LOX inh 435.5%, TDP1 cell noCPT -27.3%, HT1080 IDH1KD tx -15.8%, HT1080-NT tox -13.2% and DT40 TDP1 CPT inconclusive.
Cc1cc(Nc2cccc(F)c2)nc(NCc2ccccc2)n1 was read as IL-1B inflam inh -101.9*, 12-LOX inh inconclusive, TDP1 cell noCPT 5.8µM*, HT1080 IDH1KD tx inconclusive, HT1080-NT tox inconclusive and DT40 TDP1 CPT 4.11µM*.
CCOc1ccc(OCCC(=O)OCC(=O)Nc2c(C)cc(C)cc2Cl)cc1 was read as 12-LOX inh -43.9%.
Screening CCOc1ccc2[nH]c3c(NCC(C)C)ncnc3c2c1 returned IL-1B inflam inh inconclusive, TDP1 cell noCPT 25.9µM*, HT1080 IDH1KD tx -16.8%, HT1080-NT tox -14.4% and DT40 TDP1 CPT inconclusive.
`COc1ccc(-c2ccc(C(=O)NCc3ccc(N4CCN(C)CC4)cc3)c3occc23)c(C)c1` gave IL-1B inflam inh inconclusive, 12-LOX inh inconclusive, TDP1 cell noCPT 16.4µM*, HT1080 IDH1KD tx inconclusive, HT1080-NT tox 23.1µM* and DT40 TDP1 CPT 16.4µM*.
Cc1cccc(N2C(=O)CCSC23C(=O)N(Cc2ccc(F)cc2)c2ccccc23)c1 (stereo unspecified) was read as 12-LOX inh 0.0%, TDP1 cell noCPT 6.51µM* and DT40 TDP1 CPT 9.2µM*.
`O=[N+]([O-])c1ccc(NCCCNS(=O)(=O)c2ccc(Cl)cc2)c(Cl)c1` gave IL-1B inflam inh 1.1, 12-LOX inh -21.5%, TDP1 cell noCPT 20.6µM*, HT1080 IDH1KD tx -10.0%, HT1080-NT tox -11.4% and DT40 TDP1 CPT 20.6µM*.
CC(=Nc1ccc([N+](=O)[O-])cc1)N(C)C was read as 12-LOX inh -23.1%.
`O=C1Nc2ccccc2C1=Nc1ccccc1-c1ccccc1` gave IL-1B inflam inh -70.4*, 12-LOX inh -12.0%, TDP1 cell noCPT inconclusive, HT1080 IDH1KD tx 5.6%, HT1080-NT tox -6.7% and DT40 TDP1 CPT inconclusive.
Screening CCOc1ccccc1Oc1c(C(F)(F)F)oc2cc(OC(=O)c3ccc(C)cc3)ccc2c1=O returned 12-LOX inh -1.1%.
For CCc1cccc2c(-c3csc(=NC)n3C)c[nH]c12 the results were IL-1B inflam inh -72.7*, 12-LOX inh inconclusive, TDP1 cell noCPT inconclusive, HT1080 IDH1KD tx -17.7%, HT1080-NT tox -28.4% and DT40 TDP1 CPT inconclusive.
`NC(=O)c1ccccc1NC(=O)Nc1cccc2ccccc12` gave IL-1B inflam inh -10.9, 12-LOX inh 2.1%, TDP1 cell noCPT 4.61µM*, HT1080 IDH1KD tx -4.9%, HT1080-NT tox -13.6% and DT40 TDP1 CPT 1.64µM*.
Screening COc1cccc(/C=N/Nc2snc(SC)c2C#N)c1O returned IL-1B inflam inh inconclusive, 12-LOX inh -13.4%, TDP1 cell noCPT 2.59µM*, HT1080 IDH1KD tx inconclusive, HT1080-NT tox inconclusive and DT40 TDP1 CPT 2.91µM*.
COc1ccc(-c2noc(CC3CCN(C(=O)c4cc(F)ccc4F)CC3)n2)cc1 was read as 12-LOX inh 21.5%.
`COc1ccc(NC(=O)C2(C)CCN2Cc2ccc(OC)c3ccccc23)cc1OC` (stereo unspecified) gave IL-1B inflam inh -26.2, 12-LOX inh -22.8%, TDP1 cell noCPT 23.1µM*, HT1080 IDH1KD tx 23.1µM*, HT1080-NT tox inconclusive and DT40 TDP1 CPT inconclusive.

Compound activity deposited in PubChem by National Center for Advancing Translational Sciences (NCATS).
